Assay results: PMC5540273 (PLoS ONE, 2017)

How the values were obtained:
Details in all cases: concentration: 1 μM, replicates: in singlicate; n = 1
PRKR = test system: T1, PRKR
T1 construct: gene EIF2AK2

PRKX = test system: PRKX
PRP4 = test system: PRP4
PYK2 = test system: T2, PYK2
T2 construct: gene PTK2B

QSK = test system: QSK
RAF1 = test system: RAF1
RET = test system: RET
RIOK1 = test system: RIOK1
RIOK2 = test system: RIOK2
RIOK3 = test system: RIOK3
RIPK1 = test system: RIPK1
RIPK2 = test system: RIPK2
RIPK4 = test system: RIPK4
RIPK5 = test system: RIPK5
ROCK1 = test system: ROCK1
ROCK2 = test system: ROCK2
ROS1 = test system: ROS1
[1] = test system: RPS6KA4(Kin.Dom.1-N-terminal)
[2] = test system: RPS6KA4(Kin.Dom.2-C-terminal)
[3] = test system: RPS6KA5(Kin.Dom.1-N-terminal)
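Further: KINOMEscan kinase panel screen.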

SMILES | %Inh (PRKR) [%] | %Inh (PRKX) [%] | %Inh (PRP4) [%] | %Inh (PYK2) [%] | %Inh (QSK) [%] | %Inh (RAF1) [%] | %Inh (RET) [%] | %Inh (RIOK1) [%] | %Inh (RIOK2) [%] | %Inh (RIOK3) [%] | %Inh (RIPK1) [%] | %Inh (RIPK2) [%] | %Inh (RIPK4) [%] | %Inh (RIPK5) [%] | %Inh (ROCK1) [%] | %Inh (ROCK2) [%] | %Inh (ROS1) [%] | %Inh [1] [%] | %Inh [2] [%] | %Inh [3] [%]
Cl.Cl.c1ccc(-c2cc3ccncc3cc2OC2CCNCC2)cc1 [GSK1122999] | 0 | 34 | 0 | 10 | 7 | 12 | 28 | 33 | 0 | 45 | 31 | 17 | 9 | 1 | 94.6 | 91.6 | 33 | 11 | 39 | 27
CSc1nn2c(=O)cc(N3CCOCC3)nc2n1Cc1cccc(Cl)c1Cl [GSK2347225] | 0 | 23 | 0 | 31 | 8 | 6 | 11 | 34 | 28 | 19 | 0 | 20 | 7 | 0 | 15 | 0 | 46 | 17 | 0 | 11
CCn1c(-c2ccncc2)nc2cnccc21 [SB-735216] | 0 | 0 | 18 | 1 | 27 | 6 | 0 | 12 | 20 | 0 | 0 | 15 | 10 | 14 | 31 | 13 | 2 | 0 | 11 | 0
Fc1ccc(Nc2nccc(-c3c(-c4ccc(Cl)cc4)nn4ncccc34)n2)cc1F [GW829058] | 0 | 0 | 0 | 1 | 20 | 18 | 9 | 0 | 10 | 7 | 0 | 12 | 29 | 37 | 20 | 33 | 14 | 25 | 3 | 2
COc1cc2ncnc(Nc3ccc(OCc4ccccc4Br)c(Cl)c3)c2cc1OC.Cl [GI261590] | 0 | 0 | 0 | 32 | 0 | 21 | 14 | 29 | 0 | 10 | 0 | 86 | 7 | 0 | 16 | 27 | 4 | 9 | 0 | 0
CCc1nc(-c2cccc(N(C)S(=O)(=O)c3ccccc3)c2)c(-c2ccnc(Nc3ccc(N4CCN(C(C)=O)CC4)nc3)n2)s1 [GSK1645895] | 17 | 23 | 16 | 0 | 1 | 18 | 0 | 17 | 5 | 15 | 0 | 90 | 18 | 10 | 0 | 0 | 0 | 0 | 0 | 0
Oc1ccc2ncnc(Nc3ccc(OCc4ccccc4)cc3)c2c1 [GI262866] | 0 | 11 | 26 | 0 | 10 | 18 | 12 | 18 | 4 | 10 | 1 | 100 | 6 | 0 | 0 | 0 | 0 | 8 | 0 | 4
COc1cc2c(Nc3cccc(NC(=O)c4ccccc4)c3)ncnc2cc1OCCCN1CCOCC1 [GSK223810] | 0 | 7 | 2 | 24 | 0 | 16 | 90.8 | 38 | 10 | 24 | 0 | 31 | 0 | 8 | 34 | 14 | 0 | 9 | 0 | 9
FC(F)(F)c1ccc(-c2nn3ncccc3c2-c2ccnc(Nc3cccc(C(F)(F)F)c3)n2)cc1 [GW828205] | 0 | 0 | 0 | 1 | 0 | 0 | 0 | 26 | 0 | 25 | 0 | 0 | 0 | 0 | 0 | 0 | 0 | 16 | 0 | 0
